Here are results for 28 molecules from the supplement of paper PMC12494721.

Structures can show the parent of a compound that is named as a salt.

This experiment relates to Clostridium sporogenes DSM 1664. As to the kind of experiment: growth (OD595) fold change vs plate DMSO controls (fold change (ratio)); higher = more growth. Conditions: incubation time: 27 h, anaerobic, 37 °C. In short, it runs like this:
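After 27 h at 37 °C under anaerobic conditions, 96-well cultures in mGAM were shaken and read at 595 nm. The readings were blank-subtracted, corrected for compound background using 20 µM compound solutions in water, and converted to OD with a calibration factor of 5. Growth is defined as the fold change over the median of DMSO controls on each plate. Fold changes above 1.5 were set to NA, and each value is the mean of 2 biological replicates.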
As to `CC1(C)S[C@@H]2[C@H](NC(=O)Cc3ccccc3)C(=O)N2[C@H]1C(=O)O` [Benzylpenicillin sodium] (20 µM), the growth was found to be 0.

Consider `COC(=O)Nc1nc2cc([S+]([O-])c3ccccc3)ccc2[nH]1` (stereo not drawn) [Oxfendazole] (20 µM), for which the growth was found to be 0.943.

`CCCc1nc(C)c2c(=O)nc(-c3cc(S(=O)(=O)N4CCN(CC)CC4)ccc3OCC)[nH]n12` [Vardenafil] (20 µM): the growth worked out at 1.15.

`NS(=O)(=O)c1cc(C(=O)O)cc(N2CCCC2)c1Oc1ccccc1` [Piretanide] (20 µM): the growth amounted to 1.09.

As to `C[C@H]1C[C@@H]2[C@H]([C@@H](O)C[C@@]3(C)[C@H]2CC[C@]3(O)C(=O)CO)[C@@]2(C)C=CC(=O)C=C12` [Methylprednisolone, 6-alpha] (20 µM), the growth came out at 0.939.

For `Oc1ccc2ccccc2c1N=Nc1ccccc1` [Sudan I (1-phenylazo-2-hydroxynaphthalene)] (20 µM), the growth was 0.978.

On to `CC(=O)OCC(=O)[C@@]1(O)CC[C@H]2[C@@H]3CCC4=CC(=O)CC[C@]4(C)[C@H]3[C@@H](O)C[C@@]21C` [Cortisol acetate] (20 µM), for which the growth is 1.13.

Turning to `CCN(CC)CCNc1ccc(CO)c2sc3ccccc3c(=O)c12` [Hycanthone] (20 µM), the growth is 1.05.

Take `CC(=O)NC[C@H]1CN(c2ccc(N3CCOCC3)c(F)c2)C(=O)O1` [Linezolid] (20 µM): the growth is 0.

Take `NNC(=O)c1ccncc1` [Isoniazid] (20 µM): the growth was found to be 1.22.

In the case of `O=C(NCCO[N+](=O)[O-])c1cccnc1` [Nicorandil] (20 µM), the growth was determined as 1.03.

Take `CC(=O)[C@H]1CC[C@H]2[C@@H]3CC=C4C[C@@H](O)CC[C@]4(C)[C@H]3CC[C@]12C` [Pregnenolone] (20 µM): the growth turned out to be 1.1.

`OC[C@@H](O)[C@@H](O)[C@H](O)[C@H](O)CO` [Mannitol] (50 µM): the growth stood at 1.02.

`CC[C@@]1(O)C(=O)OCc2c1cc1n(c2=O)Cc2cc3c(CN(C)C)c(O)ccc3nc2-1` [Topotecan] (20 µM): the growth stood at 1.08.

On to `CCCCc1ncc(/C=C(\Cc2cccs2)C(=O)O)n1Cc1ccc(C(=O)O)cc1` [Eprosartan mesylate] (20 µM), for which the growth worked out at 1.06.

Consider `CCN(CC)CC(=O)Nc1c(C)cccc1C` [Lidocaine hydrochloride] (20 µM), for which the growth worked out at 0.845.

Take `CC(C)c1nc(CN(C)C(=O)N[C@H](C(=O)N[C@@H](Cc2ccccc2)C[C@H](O)[C@H](Cc2ccccc2)NC(=O)OCc2cncs2)C(C)C)cs1` [Ritonavir] (20 µM): the growth was determined as 1.01.

Take `O=C(OCCOCCO)c1ccccc1Nc1cccc(C(F)(F)F)c1` [Etofenamate] (20 µM): the growth is 1.2.

Consider `CCCCOc1ccc(CC(=O)NO)cc1` [Bufexamac] (20 µM), for which the growth was 0.989.

Regarding `Cc1scc2c1N(C(=O)CN1CCN(C)CC1)c1ccccc1NC2=O` [Telenzepine dihydrochloride] (20 µM), the growth is 1.09.

Take `OC[C@H]1O[C@H](O[C@H]2O[C@H](CO)[C@@H](O)[C@H](O)[C@H]2O)[C@H](O)[C@@H](O)[C@@H]1O` [Trehalose] (50 µM): the growth was 0.902.

In the case of `NCCCC(O)(P(=O)(O)O)P(=O)(O)O` [Alendronate sodium] (20 µM), the growth is 1.08.

`CC(=O)Nc1ccc(CC(=O)O)cc1` [Actarit] (20 µM): the growth was determined as 0.864.

In the case of `CCCCc1cc2ccccc2c(OCCN(C)C)n1` [Dimethisoquin hydrochloride] (20 µM), the growth was determined as 0.969.

Take `CC[C@H]1OC(=O)C[C@@H](O)[C@H](C)[C@@H](O[C@@H]2O[C@H](C)[C@@H](O[C@H]3C[C@@](C)(O)[C@@H](O)[C@H](C)O3)[C@H](N(C)C)[C@H]2O)[C@@H](CC=O)C[C@@H](C)C(=O)/C=C/C(C)=C/[C@@H]1CO[C@@H]1O[C@H](C)[C@@H](O)[C@@H](OC)[C@H]1OC` [Tylosin] (20 µM): the growth turned out to be 0.

On to `CN(C)CCC=C1c2ccccc2C=Cc2ccccc21` [Cyclobenzaprine hydrochloride] (20 µM), for which the growth is 0.862.

As for `CC(=C(CCO)SSCC1CCCO1)N(C=O)Cc1cnc(C)nc1N` (stereo in doubt) [Fursultiamine hydrochloride] (20 µM), the growth was 1.08.

Take `CCOC(=O)O[C@]1(C(=O)OCCl)CC[C@H]2[C@@H]3CCC4=CC(=O)C=C[C@]4(C)[C@H]3[C@@H](O)C[C@@]21C` [Loteprednol etabonate] (20 µM): the growth is 1.29.
